Out of some 360,000 compounds screened, about 830 (0.23%) were called active. Many of the other results were omitted from the sample, so actives are more common in it than they were. Unmarked numbers belong to inactive results.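 The calls were made as follows: active = mean luciferase reporter signal, scaled so untreated is 0 and the glycosylation-blocking control 100, at or above a set limit in every replicate; inconclusive = mean reaches the limit but not every replicate does; inactive = mean below the limit.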

The experiment is described as follows: increase of ERlucT glycosylation luciferase signal, primary screen, N-linked glycosylation inhibitor project, D54 ERlucT cells, luminescence, set 2 (AID 588692).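 Also: luciferase carries N-glycosylation sites so blocking glycosylation raises the light; 0% = median of neutral control wells and 100% = median of 100 nM tunicamycin wells.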 To be noted: 24 h, at 12.5 µM, hits give high values, percent of 100 nM tunicamycin response.
Regarding `O=C(O[C@H]1[C@H](Cc2ccccc2)NS(=O)(=O)[C@H]2C[C@@H]3C=C[C@]12O3)c1ccc([N+](=O)[O-])cc1`, the reporter increase is 2.96%.
The value for `COCCn1c(SCC(=O)N2CCCCCC2)nc2c(c1=O)SCC2` was 2.05%; that for `Cc1cccn2cc(-c3cccc(S(=O)(=O)N4CCCCC4)c3)nc12` was -0.565%.
As to `CNC(=O)C(NC(=O)c1ccccc1)=C(C)C`, the reporter increase was -0.912%.
For `COc1cccc(OC)c1C(=O)Nc1ccc2c(c1)n(C)c(=O)n2C`, the reporter increase is 9.32%.
As for `Cc1cccc(C)c1NC(=O)Nc1ccccc1-n1ccnc1`, the reporter increase was 0.968%.
The value for `O=C(CCl)Nc1ccc(Sc2ccc(NC(=O)CCl)cc2)cc1` was 41% (active).
Regarding `CS(=O)(=O)N(CC(O)Cn1c2ccccc2c2ccccc21)c1cccc2ccccc12` (stereo unspecified), the reporter increase is -2.21%.
The value for `CN(CCO)C(=O)c1nc[nH]c1C(=O)N(C)Cc1ccccc1` was 1.82%.
Regarding `Cc1ccc(OCC(=O)Nc2ccc(N3CCN(C(=O)c4ccco4)CC3)cc2)c(C)c1`, the reporter increase is -5.46%.
Take `C[C@H](CO)N1C[C@H](C)[C@H](CN(C)CC2CC2)Oc2ccc(NC(=O)CCN3CCOCC3)cc2C1=O`: the reporter increase is 1.29%.
The value for `Cc1ccc(S(=O)(=O)NN=C2CC(C)(C)CC(=O)C2(C)C)cc1` was -0.913%; that for `COc1cc(C(=S)N2CCOCC2)cc(OC)c1OC(=O)c1cc([N+](=O)[O-])c(C)c([N+](=O)[O-])c1` was 1.27%.
`O=C(N/N=C/c1cccc(Br)c1)c1ccc(N2CCCC2=O)cc1`: the reporter increase is 29.6% (active).
On to `Cc1ccc(C(=O)Nc2ccc(NC(=O)c3cccs3)cc2)c(C)c1`, for which the reporter increase is 47.6% (active).
Take `COCCCNC(=O)c1cccc2c(-c3ccc(O)c(OC)c3)coc12`: the reporter increase is 31.5% (active).
As for `CC(C)NC(=O)Nc1cccc2c1O[C@H](CN(C)S(=O)(=O)c1cccs1)[C@@H](C)CN([C@H](C)CO)C2=O`, the reporter increase is 0.641%.
For `C/C(=N\NC(=O)OC(C)(C)C)c1ccc[nH]1`, the reporter increase was -4.4%.
Regarding `C=CCn1c(SCC(=O)NCCCO)nc2sc3c(c2c1=O)CCC3`, the reporter increase was 0.299%.
Consider `CC(=O)Nc1ccc2nc(NC(=O)CS(=O)(=O)c3ccc(F)cc3)sc2c1`, for which the reporter increase was 1.57%.
The value for `CCc1c(C)n([O-])c2c([n+]1=O)CCCCC2` was 2%.
Consider `Cc1cccc(C(=O)NCc2nnc(SC(C)C(=O)Nc3nnc(C)s3)n2C)c1` (stereo unspecified), for which the reporter increase is -0.286%.
Take `CC/C(=N\NC(=O)c1c(C)nc2ccccn12)c1ccc(Cl)cc1`: the reporter increase is -0.008%.
As to `Cc1ccc2nc(-c3ccncc3)cc(C(=O)Nc3ccncc3)c2c1`, the reporter increase is 29.9% (active).
Turning to `CC(C)(C)N1C(=O)[C@H]2[C@@H](c3ccc(Br)cc3)N3C(=O)N(c4cccc(Cl)c4)C(=O)[C@@]3(C)[C@H]2C1=O`, the reporter increase is -3.13%.
As to `COCCCn1c(SCC(=O)Nc2oc(C)c3c(C)n[nH]c(=O)c23)nc2sc3c(c2c1=O)CCC3`, the reporter increase is 4.94%.
Consider `C[C@@H]1C[C@@H]2O[C@H]2/C=C\C=C\C(=O)Cc2c(Cl)c(O)cc(O)c2C(=O)O1`, for which the reporter increase is -14.3%.
Turning to `CCc1ccccc1NC(=O)Cc1cn(C)c2ccccc12`, the reporter increase is 0.183%.
In the case of `CN(NC(=O)C1CC(=O)N(c2ccccc2)C1)C1=NS(=O)(=O)c2ccccc21` (stereo unspecified) it was 1.73%.
`O=C1CN(C(=O)COC(=O)C2CC(=O)N(Cc3ccco3)C2)c2ccccc2N1` (stereo unspecified): the reporter increase is 1.95%.
As to `CCN(C(=O)COC(=O)c1cc(S(=O)(=O)N2CCc3ccccc32)ccc1OC)C1CCS(=O)(=O)C1` (stereo unspecified), the reporter increase was -1.41%.
Consider `O=C(O)CC(Cc1ccccc1)C(=O)Nc1ccc([N+](=O)[O-])cc1` (stereo unspecified), for which the reporter increase is -1.27%.
With `Cc1ccc(F)c(S(=O)(=O)NC(=O)C2(C)CCN2C(=O)CCc2cccs2)c1` (stereo unspecified), the reporter increase is 2.26%.
Consider `CCN1C(=O)CS/C1=N\c1nccs1`, for which the reporter increase is 0.352%.
In the case of `Cc1cc2oc(=O)cc(CN(C)Cc3ccccc3)c2cc1Cl` it was 0.116%; in that of `O=C(/C=C/c1ccc(Cl)cc1)N1CCN(c2ccccc2[N+](=O)[O-])CC1`, 0.213%.
Take `CCn1c(SCC(=O)NC2CC2)nnc1-c1ccccc1OC`: the reporter increase was 1.11%.
As for `O=C(NCCN1CCOCC1)c1ccccc1N1C(=O)[C@@H]2Cc3c([nH]c4ccccc34)C(c3cccc(Cl)c3)N2C1=O` (stereo partly specified), the reporter increase is 4.03%.
Turning to `CC(NCc1cccs1)C(=O)Nc1cc(Cl)cc(Cl)c1` (stereo unspecified), the reporter increase is 0.0655%.
In the case of `CCCc1nc2ccccc2c(C(=O)OCc2nnc(-c3cc(OC)c(OC)c(OC)c3)o2)c1CC` it was 1.91%.
Regarding `CCCNC(=O)C1(C)CCN(C(=O)c2cc(F)ccc2C)C1` (stereo unspecified), the reporter increase was -0.06%.
For the compound `COc1cccc(C(NC(C)=O)c2nc(-c3ccccc3OC)cs2)c1` (stereo unspecified), the reporter increase was 62.8% (active).
For the compound `CN(C)S(=O)(=O)c1ccc(N2CCCC2)c(C(=O)Nc2ccc(Br)cc2F)c1`, the reporter increase was -1.25%.
On to `CCC1=C(OC(=O)N(CC)CC)N2C(=O)OC(=NCCc3c[nH]c4ccccc34)[C@]2(C)[C@H]2C1=CC[C@H]1C(=O)N(CC)C(=O)[C@H]12`, for which the reporter increase is -4.07%.
As to `COc1ccc(-c2ccc(CN3C(CC(C)C)C(=O)N(Cc4cn(CC5CCCCC5)nn4)CCS3(=O)=O)cc2)cn1` (stereo unspecified), the reporter increase is 4.1%.
`O=C1C2C3C=CC(C3)C2C(=O)N1c1ccc(S(=O)(=O)Nc2nccs2)cc1` (stereo unspecified): the reporter increase was -0.133%.
For `O=C(c1ccc(N2CCCC2=O)cc1)N1CCN(c2ccc(C(F)(F)F)cc2[N+](=O)[O-])CC1`, the reporter increase was -1.99%.
The value for `CN(C(=O)CSc1nnc(-c2ccc3c(c2)OCO3)o1)C1CCS(=O)(=O)C1` (stereo unspecified) was 1%; that for `COc1ccc(N2CCN(S(=O)(=O)c3cc4c5c(c3)C(C)C(=O)N5CCC4)CC2)cc1` (stereo unspecified) was -1.71%.
Regarding `O=C1[C@H]2[C@@H](c3ccc(Cl)cc3)N3C(=O)N(c4cccc(F)c4)C(=O)[C@@]3(Cc3ccccc3)[C@H]2C(=O)N1C1CCCCC1`, the reporter increase was -1.72%.
For `O=C(Cn1cnc2ccccc21)Nc1ccccc1-c1ccccc1`, the reporter increase is 0.271%.
`Cc1sc2ncnc(SCC(=O)Nc3ccc(CN4CCCC4)cc3)c2c1C`: the reporter increase is -0.51%.
On to `CC1(C)O[C@@H]2[C@H](O1)[C@@H](COS(=O)(=O)O)O[C@H]2n1ccc(=O)[nH]c1=O`, for which the reporter increase is 2.9%.
With `CNC(=O)c1cccc2nc3ccccc3nc12`, the reporter increase was 39.1% (active).
For the compound `C1CC1Cc1noc(CN2CCN(CC3CC3)CC2)n1`, the reporter increase was -0.901%.
For `C=CCn1c(SCc2c(C)noc2C)nc2sc3c(c2c1=O)CCC(C)C3` (stereo unspecified), the reporter increase was 27.8% (active).
For the compound `CC(=O)NC(c1ccccc1)c1nc(-c2ccccc2C)cs1` (stereo unspecified), the reporter increase was 11.9%.
Regarding `Cc1ccc(Nc2nc(N)nc(CN3CCN(Cc4ccccc4)CC3)n2)cc1Cl`, the reporter increase is 49% (active).
In the case of `CC1CCCCN1C(=O)Cn1c(=O)oc2cc(S(=O)(=O)N3CCCCC3)ccc21` (stereo unspecified) it was -0.145%; in that of `Cc1cc(C)c2c(=O)n3c(nc2c1)C(CC(C)C)NC(=O)c1cc2ccccc2cc1-3` (stereo unspecified), -7.33%.
For `CC1CCN(c2ccc(C(=O)NCc3ccc4c(c3)OCO4)cc2[N+](=O)[O-])CC1`, the reporter increase was -1.89%.
In the case of `Fc1ccc2nc(-c3ccccc3)nc(SCc3nnc(-c4ccccc4)o3)c2c1` it was -4.84%.
On to `COCCn1cnc2c1c(=O)n(CC(=O)NN)c(=O)n2Cc1ccccc1`, for which the reporter increase is -0.206%.
For the compound `O=C(c1ccccc1)C(Cn1cncn1)C(Sc1ccccc1)c1ccccc1` (stereo unspecified), the reporter increase was -3.83%.
For `CCc1nnc(NC(=O)C2CC(=O)N(c3ccc4c(c3)OCCO4)C2)s1` (stereo unspecified), the reporter increase is 1.58%.
For the compound `Cc1ccc(C(=O)NCC(c2cccs2)N(C)C)cc1S(=O)(=O)N1CCOCC1` (stereo unspecified), the reporter increase is 0.45%.
Turning to `COc1ccc(CNC(=O)C[C@H]2C[C@H](C(=O)N3CCOCC3)[C@@]3(C)c4[nH]c5cc(CCC(=O)N(C)C)ccc5c4CCN3C2=O)cc1OC`, the reporter increase was 1.84%.
For `Cc1ccc(S(=O)(=O)N2CCOCC2)cc1NC(=O)c1ccncc1`, the reporter increase was 0.492%.
The value for `Cn1c(=O)[nH]c2c(c(C(=O)O)nn2C)c1=O` was -0.816%; that for `Cc1cc(S(=O)(=O)c2cc3ccc(O)c(C)c3oc2=O)ccc1F` was 1.14%; that for `Cn1ccc(=Nc2ccc(NC(=O)c3ccc(N=c4ccn(C)c5ccc([N+](=O)[O-])cc45)cc3)cc2)cc1` was 32.9% (active).
Regarding `CC(C)CCNC(=O)Cn1c(=O)oc2cc(S(=O)(=O)N3CC(C)CC(C)C3)ccc21` (stereo unspecified), the reporter increase was 114% (active).
As to `CC[C@H]1OC(=O)[C@H](C)[C@@H](O[C@H]2C[C@@](C)(OC)[C@@H](O)[C@H](C)O2)[C@H](C)[C@@H](O[C@@H]2O[C@H](C)C[C@H](N(C)C)[C@H]2O)[C@](C)(O)C[C@@H](C)[C@@H]2N[C@@H](COCCOC)O[C@H]([C@H]2C)[C@]1(C)O`, the reporter increase is 0.0685%.
`Cc1cccc(C(=O)Nc2ccc(C(=O)/C=C/c3cccs3)cc2)c1`: the reporter increase is -1.77%.
Regarding `COC(=O)c1ccc(COC(=O)C2CCN(S(=O)(=O)c3c(Cl)cccc3Cl)CC2)o1`, the reporter increase was 0.74%.
In the case of `CCOC(=O)c1cc2cc(-c3c(C(=O)OCC)oc4cc(O)cc(O)c4c3=O)ccc2o1` it was -0.142%; in that of `NC(=O)CC(NC(=O)Cc1cccc2ccccc12)c1ccc(NCc2cc(F)ccc2F)c([N+](=O)[O-])c1` (stereo unspecified), 16%; in that of `Cn1cnc2c1c(=O)n(Cc1ccccc1C#N)c(=O)n2C`, 1.69%.
As for `COc1ccccc1CNC(=O)c1cc(-c2cc(F)ccc2OC)n[nH]1`, the reporter increase is 0.448%.
The value for `CCN(CC(=O)Nc1c(F)cccc1F)C(=O)C1CCC1` was 0.369%; that for `COc1ccc2c(c1)[C@H]1[C@H](CO2)[C@H](c2ccccc2)[C@]2(C)C(=O)Nc3cc(F)c(F)cc3C(=O)N12` was 42% (active).
